Among the data in PubChem BioAssay (NCATS) are Potency, outcome and activity change, negative = cell killing values, retold here.

Structures are written as SMILES. Inconclusive results are not listed. Where a call stands in place of a potency, no number is given. The source made the active and inactive calls. The call rests on the fitted dose curve; in most records, active means well fitted inhibition curve with a large enough effect; inconclusive means small, poorly fitted or top-dose-only effect; inactive means no such curve, though single readings can be large or run the other way.
Potency means the concentration at half of the fitted maximal effect.

A short description of this test: Primary qHTS for inhibitors of nuclear receptor binding SET domain protein 2 (NSD2) in an RCH-ACV wild type WT cells (2C) (AID 1645877). Further: nearly all actives have a fitted effect of over 70% in size. The following applies: RCH-ACV (leukaemia line) NSD2 WT (2C) viability, CellTiter-Glo, 72 h; series mostly up to 44.9 µM. In general terms: qHTS replaces the single test concentration by a dilution series.
`COc1cccc(-c2c(C)n(Cc3c(F)cccc3C(F)(F)F)c(=O)n(C[C@H](NCCCC(=O)O)c3ccccc3)c2=O)c1F`: the Potency entry was “inactive”.

On to `C=C1C[C@H]2C=Nc3cc(OCCCOc4cc5c(cc4OC)C(=O)N4CC(=C)C[C@H]4C=N5)c(OC)cc3C(=O)N2C1`, for which the Potency entry was “inactive”.

Regarding `O=C(O)CCNc1cc(N2CCc3ccccc3CC2)nc(-c2cccnc2)n1`, the Potency result is “inactive”.

Take `CN1CCN(C(=O)c2ccc(-c3ccc4c(C=O)c(O)ccc4c3)s2)CC1`: the Potency result was “inactive”.

`N=C(N)c1ccc2nc(-c3cc(CC(=O)N[C@@H](CC(=O)O)C(=O)O)cc(-c4cc(S(N)(=O)=O)ccc4O)c3O)[nH]c2c1`: the Potency result was “inactive”.

Turning to `C[C@H](Nc1nc(N[C@H](C)C(F)(F)F)nc(-c2cccc(Cl)n2)n1)C(F)(F)F`, the Potency result is “inactive”.

As for `O=C1OC(COc2ccccc2[N+](=O)[O-])CC1Cc1ccccc1` (centres undefined), the Potency entry is “inactive”.

As for `COc1cc2c(cc1OC)CN(CCc1ccc(-n3nnc(-c4cc(OC)c(OC)cc4NC(=O)c4cc(=O)c5ccccc5o4)n3)cc1)CC2`, the outcome was “inactive [at 0.588 µM]”.

With `COCCNc1cc(NC(=O)N2CCCc3cc(CN4CCN(C)CC4=O)c(C=O)nc32)ncc1C#N`, the activity change, negative = cell killing was 2.96% [at 9.23 µM] (inactive).

On to `N#Cc1ccnc(N2C(=O)CC[C@H]2C(=O)N(c2cncc(F)c2)C(C(=O)NC2CC(F)(F)C2)c2ccccc2Cl)c1` (some centres undefined), for which the Potency result is “inactive”.

On to `CC1(N)CCN(c2cnc(-c3cccc(Cl)c3Cl)c(N)n2)CC1`, for which the Potency result is “inactive”.

In the case of `O=C(O)C[C@H]1CCc2c1[nH]c1ccc(OCc3ccc(C4CCCC4)c(C(F)(F)F)c3)cc21`, the Potency result is “inactive”.

For the compound `CCOc1ccc(Cc2cc([C@@H]3O[C@H](CO)[C@@H](O)[C@H](O)[C@H]3O)ccc2Cl)cc1`, the Potency result is “inactive”.

Consider `COc1cc(C)[nH]c(=O)c1CN1CCc2c(Cl)cc([C@H](OC)C3COC3)c(Cl)c2C1=O`, for which the Potency entry is “inactive”.

For `CC[C@@]1(O)C(=O)OCc2c1cc1n(c2=O)Cc2c-1nc1ccccc1c2CCNC(C)C`, the Potency was 2.6 nM (active).

With `CC1(C)OC2=C(C(=O)c3ccccc3C2=O)[C@H](NCc2ccccc2)[C@@H]1O`, the Potency is 6610 nM (active).

For `CN[C@@H](C)C(=O)N[C@H](C(=O)N1CCC[C@H]1C(=O)Nc1sc(-c2ncco2)nc1-c1ccccc1)C1CCCCC1`, the Potency result is “inactive”.

`O=C(O)c1ccccc1-c1ccc(/C=c2\sc3nc4cc(Br)cnc4n3c2=O)o1`: the Potency result is “inactive”.

Consider `O=C(/C=C/c1ccc(/C=C/C(=O)Nc2ccc(C3=NCCN3)cc2)cc1)Nc1ccc(C2=NCCN2)cc1`, for which the activity change, negative = cell killing was -11% [at 4.96 µM] (inactive).

Take `Cc1c(NC(=O)c2cc(C(N)=O)nc3cc(F)ccc23)c(C(F)(F)F)nn1Cc1ccc(C(C)(C)C)cc1`: the Potency result is “inactive”.

As for `COC1CCC(N2C(=O)CNc3ncc(-c4ccc(C(C)(C)O)nc4)nc32)CC1` (centres undefined), the Potency was 3720 nM (active).

Take `Cc1c(-c2c(-c3ccc(F)o3)sc3ncnc(O[C@@H](Cc4ccccc4OCc4ccnn4CC(F)(F)F)C(=O)O)c23)ccc(OCCN2CCN(C)CC2)c1Cl`: the Potency was 166 nM (active).

As to `Cn1cc(-c2nc(N[C@@H]3CCCC[C@@H]3N)c(F)c3c2C(=O)NC3)cn1`, the Potency is 590 nM (active).

Consider `O=C1NC(=O)/C(=C\c2ccc(-c3ccc(F)cc3)o2)S1`, for which the Potency entry was “inactive”.

With `CONC(=O)Nc1ccc(-c2sc3c(c2CN(C)Cc2ccccc2)c(=O)n(-c2ccccc2)c(=O)n3Cc2c(F)cccc2F)cc1`, the Potency entry was “inactive”.

Regarding `Cc1[nH]cnc1CN1CCN(C(=O)N[C@@H](CC(C)C)C(=O)O)[C@@H](Cc2ccccc2)C1=O`, the Potency result was “inactive”.

As to `O=C(O)CNC(=O)c1nc(Cl)c2ccccc2c1O`, the Potency result was “inactive”.

With `CC(C)(O)c1coc(S(=O)(=O)NC(=O)Nc2c3c(cc4c2CCC4)CCC3)c1`, the Potency result was “inactive”.

As to `Cc1nc(NC(=O)N2CCC[C@H]2C(N)=O)sc1-c1csc(C(C)(C)C)n1`, the Potency was 4680 nM (active).

Take `C/C=C1\NC(=O)[C@H]2CSSCC/C=C\[C@H](CC(=O)N[C@H](C(C)C)C(=O)N2)OC(=O)[C@H](C(C)C)NC1=O`: the Potency is 6.6 nM (active).

On to `CC(C)[C@H]1C(=O)N[C@@H](CCCN=C(N)N)C(=O)NCC(=O)N[C@@H](CC(=O)O)C(=O)N[C@H](Cc2ccccc2)C(=O)N1C`, for which the Potency entry was “inactive”.

In the case of `CC(C)n1c(=O)cc(N[C@@H](C)c2ccccc2)[nH]c1=O`, the Potency result was “inactive”.

`CSC[C@H]1CN(Cc2c[nH]c3c(N)ncnc23)C[C@@H]1O`: the Potency result is “inactive”.

Turning to `C=CC(=O)Nc1cccc(Oc2nc(Nc3ccc(N4CCN(C)CC4)c(F)c3)nc3[nH]ccc23)c1`, the Potency was 1320 nM (active).
